Screens: PubChem, National Center for Advancing Translational Sciences (NCATS)
Hits are enriched below; roughly 15% of the tested compounds scored in any of these assays.
HCMV antiviral – blocks human cytomegalovirus replication; AID 1259415; HFF cells, HCMV-luciferase reporter, 72 h; hits give low values; activity change, negative = inhibition, % at 57.5 µM; actives 4.5% (n = 410,000); in the data active = activity change below about -60%; inconclusive = no clear call, values can overlap the other calls; inactive = above about -39%; also: % is scaled to controls: 0 for no effect and ±100 for the full control effect
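HFF cells seeded 16 h at 37C, treated with compounds, infected with luciferase-reporter HCMV at MOI 1 PFU/cell; luciferase read at 72 h post infection, normalized to buffer-only and Salinomycin controls.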
Pf growth 48h – P. falciparum growth inhibition at 48 hours (one generation). Potency, µM (series often up to 28.7 µM), for inactives: top-dose activity change, negative = inhibition, actives largely listed as inhibitors. actives 5.9% (n = 310,000). P. falciparum luciferase growth in erythrocytes, 48 h; also: potency is read from the fitted curve at half-maximal effect; % is scaled to controls: 0 for no effect and ±100 for the full control effect
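Luciferase-expressing parasites in RBCs, 2% Hct / 0.1% parasitemia final; RPMI 1640 + 0.5% Albumax; 37 C, 5% CO2, one generation; luminescence read-out, lower signal = inhibition.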
SARS PLP yeast – blocks SARS-CoV papain-like protease in a yeast assay. actives 0.19% (n = 330,000). S. cerevisiae expressing SARS-CoV PLpro, growth rescue. Potency, µM (top dose mostly 32.9 µM), for inactives: at the top dose activity, positive = growth rescue, actives largely listed as activators; calls by dose curve; also: potency is read from the fitted curve at half-maximal effect; 0% is about no effect; nearly all actives have a fitted effect of over 55% in size
Pf growth 96h – P. falciparum growth inhibition at 96 hours; AID 504834; Potency, µM (titrated, usually from 28.7 µM), without a hit: at the top dose activity change, negative = inhibition, hits mostly inhibitors; P. falciparum luciferase reporter growth, 96 h; actives 6.9% (n = 320,000); also: potency is read from the fitted curve at half-maximal effect; % is scaled to controls: 0 for no effect and ±100 for the full control effect
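Two-generation exposure (96 h) targets delayed-death phenotype. Reporter parasites carrying integrated firefly luciferase, in red cells at 2% hematocrit and 0.05% parasitemia final, kept at 37 C, 5% CO2; luminescence loss indicates inhibition.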
HCV inh – HCV inhibition; Potency, µM (top dose mostly 41.8 µM), for inactives: at the top dose activity change, negative = inhibition, most hits filed as inhibitors; actives 3.4% (n = 340,000); Huh7.5.1 HCVcc-Cre infection, luciferase reporter, 44 h; AID 651820; also: potency is read from the fitted curve at half-maximal effect; % is scaled to controls: 0 for no effect and ±100 for the full control effect
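Cells seeded at 1,000/well and cultured 4 h, then compounds added followed by HCVcc-Cre virus (~0.5 moi). After 44 h further culture, luciferase substrate was added, plates held 15 min at room temperature, and luminescence read for 15 sec.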
Sm TGR block – S. mansoni TGR enzyme inhibition; purified TGR, DTNB reduction, TNB absorbance 405 nm; Potency, µM (top dose mostly 114 µM), inactives show top-dose activity change, negative = inhibition, usual class: inhibitors; actives 3% (n = 360,000); AID 485364; also: potency is read from the fitted curve at half-maximal effect; % is scaled to controls: 0 for no effect and ±100 for the full control effect; nearly all actives have a fitted effect of over 60% in size
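Kinetic colorimetric format: TGR-catalysed, NADPH-driven DTNB reduction monitored via TNB absorbance. Enzyme dispensed at 20 nM; compound exposure 15 min at room temperature before reaction start.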
The depositor's hits bear a star; ? = inconclusive; . = no result shown; [ ] = dose if it differs, or a comment. Unless noted, calls follow the shape of the dose curve; as a rule, active = well fitted curve in the direction sought with a large enough effect; inconclusive = small, poorly fitted or top-dose-only effect, or another doubt; inactive = no such curve, though single readings can be large; an effect the other way counts as inactive or inconclusive.

SMILES | HCMV antiviral | Pf growth 48h | SARS PLP yeast | Pf growth 96h | HCV inh | Sm TGR block
Cc1ccc(S(=O)(=O)CCC(=O)Oc2ccc(-c3nnco3)cc2)cc1 | 14.8 | -21.5% | 1.7% | 1.3% | 4.0% | 20µM*
O=C(Nc1ccc(C(F)(F)F)cc1)C1CCN(S(=O)(=O)c2ccc(N3CCCC3=O)cc2)CC1 | 0.0 | ? | 16.9% | ? | ? | -11.3%
NS(=O)(=O)c1ccc(CCNC(=O)c2ccc3nccnc3c2)cc1 | -25.3 | . | -25.6% | . | 1.7% | .
CCn1c(=N)n(CC(O)COc2ccccc2)c2ccccc21 (centres undefined) | -21.6 | . | . | . | . | -1.1%
CN(C)C(=O)Oc1ccc(Br)cc1C(=O)Nc1ccc(F)c(Cl)c1 | -22.7 | 1.17µM* | -5.4% | ? | ? | 7.0%
O=C(O)c1cnc(-c2ccccc2)nc1Oc1ccccc1 | -27.6 | 4.1% | -0.7% | 27.0% | 3.55µM* | -5.6%
Cc1ccc(Sc2ncccc2COC(=O)NC(C)C)cc1 | -10.2 | 77.6% | -5.4% | 117.6% | -5.4% | 10.1%
Cc1cc(C)nc(SCc2nnc(SCC#N)n2-c2cccc(Cl)c2)n1 | -7.5 | 7.38µM* | -0.2% | ? | ? | 5.9%
Cc1cc(OC(=O)Nc2ccccc2)ccc1Cl | -10.6 | . | . | . | . | .
Cc1ccc(NC(=O)c2ccc(NCc3ccco3)c([N+](=O)[O-])c2)cc1Cl | -18.7 | ? | 6.6% | 70.7% | -10.2% | 7.3%
COc1ccc(N/C=C(\C#N)c2nc3ccccc3n2C)c(OC)c1 | -26.1 | ? | -5.8% | -92.0% | 5.01µM* | -2.6%
CC(C)(C)NC(=O)C1C(c2ccccc2)=Nc2ccccc2N1C(=O)c1ccc(C(F)(F)F)cc1 (centres undefined) | 12.1 | . | . | . | . | .
Cc1cnc(NC(=O)CSc2ncc(-c3ccccc3)n2Cc2ccco2)s1 | -24.9 | ? | 7.2% | ? | ? | -8.1%
COc1cc(NC(=O)c2ccc(C)cc2C)ccc1NC(=O)c1cc2ccccc2o1 | -81.8* | 56.1% | 2.7% | ? | ? | -0.3%
Cc1cccc(-c2c3c(=O)n(C)c(=O)n(C)c3cn2-c2ccccc2O)c1 | -24.5 | 1.85µM* | -14.6% | 8.28µM* | ? | -11.4%
Cc1ccc(-n2nnnc2CNC(=O)c2ccccc2F)cc1C | -25.2 | . | . | . | . | 3.4%
CCN(C[C@H]1N[C@@](Cc2ccccc2)(C(=O)OC)[C@H]2C(=O)N(C)C(=O)[C@@H]12)C(=O)COC | -12.2 | . | -5.1% | . | ? | .
CCC1(CC)NC(=O)N(CC(=O)OC(C)C(=O)Nc2cc([N+](=O)[O-])ccc2OC)C1=O (centres undefined) | 38.1 | 37.8% | 5.3% | -18.6% | -0.4% | 0.3%
Cc1c(OCC(=O)NCCN2CCOCC2)ccc2c(-c3ccccc3)cc(=O)oc12 | ? | -0.4% | -1.3% | -13.8% | 2.2% | -1.3%
COc1ccc(NC(=O)c2oc3ccccc3c2NC(=O)C23CC4CC(CC(C4)C2)C3)c(OC)c1 | 3.7 | . | . | . | . | -1.5%
C[C@@H]1NC(=O)/C(=C\c2ccccc2Br)NC1=O | -101.6* | . | 1.1% | 10.5% | 7.8% | 7.6%
COc1cc(NC(=O)Cc2noc3ccccc23)cc(OC)c1OC | 29.4 | . | . | . | . | -3.8%
CCOC(=O)[C@]12Cc3ccc(C)cc3[C@H]1N(C1CCCCC1)C(=O)c1ccccc12 | -101.3* | . | . | . | . | .
CC(C)(C)c1ccc(C(=O)NNC(=O)c2cccc(Br)c2)cc1 | -72.6* | 42.9% | 7.6% | 19.8% | ? | -1.3%
CC1=C(C(=O)OCc2ccccc2)C(c2ccc3ccccc3c2)NC(=O)N1CCCCCC(=O)O (centres undefined) | -7.3 | ? | -0.7% | 10.4µM* | 0.6%[8.37 µM] | -11.5%
SMILES | HCMV antiviral | Pf growth 48h | SARS PLP yeast | Pf growth 96h | HCV inh | Sm TGR block
CCCCOc1cccc(C(=O)Nc2ccccc2N2CCCC2)c1 | -11.1 | ? | -2.3% | ? | 12.6µM* | 2.5%
COc1ccc2c(c1)c1c(c(=O)n(-c3cc(Cl)ccc3C)c(=O)n1CC(=O)N1CCCC1)n2C | -29.8 | . | . | . | . | 4.4%
CC1CCN(c2cc(N3CCOCC3)c(F)cc2[N+](=O)[O-])CC1 | ? | ? | -1.3% | 183.5% | 4.7% | 5.5%
COc1cc(OC)cc(C(=O)Nc2cc3c(cc2N2CCCCC2)n(C)c(=O)n3C)c1 | 17.0 | . | . | . | . | -0.2%
CCN(CC)C(=O)c1cc(Cl)ccc1NC(=O)c1ccco1 | 1.3 | 5.3% | -0.2% | 5.5% | -4.1% | -1.7%
Oc1ccc2ccccc2c1CN1CCCC1 | -23.2 | 13.1µM* | -1.5% | 37.6% | 9.8% | 2.51µM*
CN(C)CCCN(C(=O)c1ccc(S(=O)(=O)N(C)C)cc1)c1nc2ccc(F)cc2s1 | -19.0 | -4.6% | 3.9% | -8.9% | -10.6% | 0.2%
CC(C)(C)c1csc(NC(=O)c2cccnc2)n1 | -31.5 | ? | -7.1% | 14.7µM* | -0.4% | 11.2%
CC(=O)Nc1cc(OC(C)=O)c2nonc2c1OC(C)=O | -103.6* | 10.4µM* | -16.1% | 5.2% | ? | 8.91µM*
CCOc1ccc(-n2c(CC)nc3ccccc3c2=O)cc1 | -87.3* | 2.8% | 4.4% | -2.5% | 0.6% | -4.0%
O=C(Nc1ccc(Cl)c(Cl)c1)OCCNC(=O)c1ccncc1 | ? | 1.8% | -4.5% | -12.7% | 7.5% | 2.5%
CC(C)Cn1c(=O)c(C(=O)Nc2cnccn2)c(O)c2ccccc21 | -4.5 | 5.4% | 0.3% | . | 1.7% | -29.7%
C[C@@H]1C(=O)O[C@H](C)[C@H]1C[C@@H](O)[C@](C)(O)C1CC[C@@]2(O)C3=CC(=O)[C@@H]4C[C@@H](O)[C@@H](O)C[C@]4(C)C3CC[C@]12C (some centres undefined) | -21.7 | . | 1.8% | . | -2.4% | .
CCOc1ccc(-c2nnc(SCC(=O)NCc3ccccc3Cl)o2)cc1 | 7.1 | . | . | . | . | 20µM*
O=C(Nc1ccccc1N1CCN(C(=O)c2ccc(Cl)cc2)CC1)c1cccc(F)c1 | 18.0 | ? | -9.6% | 14.4% | -25.7% | -8.1%
COc1ccc(CN2CCN(S(=O)(=O)c3ccc(NC(C)=O)cc3)CC2)cc1OC | ? | ? | 3.5% | 10.4µM* | -23.3% | 3.6%
O=c1cc(-c2ccncc2)oc2c1ccc1ccccc12 | -79.2* | ? | -10.2% | ? | ? | 2.1%
COc1ccccc1N1CCN(Cc2ccccc2)CC1 | -36.4 | ? | 7.6% | -3.7% | ? | 2.1%
